Screening data (PubChem BioAssay)
Cruzain noTriton – blocks cruzain activity in detergent-free assay | Potency, µM, without a hit: max response, negative = inhibition, usual class: inhibitors | P25779 | AID 1476 | 200,000 compounds, 2.3% hits | purified cruzain, Z-FR-AMC fluorescence, no detergent;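 further: plate controls were enzyme without inhibitor for no effect and buffer without enzyme for full effect; nearly all actives have a fitted effect of over 40% in size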
Target sequence (P25779 123-467 limits assumed): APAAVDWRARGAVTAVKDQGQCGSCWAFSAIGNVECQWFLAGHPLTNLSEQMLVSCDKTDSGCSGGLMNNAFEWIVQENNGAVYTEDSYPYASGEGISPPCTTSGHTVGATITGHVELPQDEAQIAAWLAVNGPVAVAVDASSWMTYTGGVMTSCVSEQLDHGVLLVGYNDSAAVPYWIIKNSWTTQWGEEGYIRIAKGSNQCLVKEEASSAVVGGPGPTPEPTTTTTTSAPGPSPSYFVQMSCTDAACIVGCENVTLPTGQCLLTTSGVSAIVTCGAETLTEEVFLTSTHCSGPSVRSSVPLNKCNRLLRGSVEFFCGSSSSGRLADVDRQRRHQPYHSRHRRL
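Detergent-free condition (0.00005% Triton X-100) in acetate buffer pH 5.5 with DTT. 1.5 nM enzyme and compound were pre-mixed 15 min, then 2 uM Z-FR-AMC substrate added; reaction progress from fluorescence change between first and third reads (60 s).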
Cruzain inh Det – inhibitors of Trypanosoma cruzi cruzain with detergent; Potency, µM, without a hit: max response, negative = inhibition, hits mostly inhibitors; P25779; purified cruzain, Z-FR-AMC fluorescence, 0.01% Triton; AID 1478; 200,000 compounds, 0.43% hits;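 further: plate controls were neutral wells for no effect and buffer without enzyme for full effect; nearly all actives have a fitted effect of over 40% in size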
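Compounds were screened in titration against cruzain (1.5 nM) with 0.01% Triton X-100 to counter colloidal aggregation. Activity was the AMC fluorescence increase over 60 s after adding 2 uM Z-FR-AMC at pH 5.5.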
Numbers without * were called inactive; u = inconclusive. Shown are actives, neighbours in structure and some others; about 2.6% of the full set was active somewhere. The call rests on the fitted dose curve; in most records, active means well fitted curve in the direction sought with a large enough effect; inconclusive means small, poorly fitted or top-dose-only effect, or another doubt; inactive means no such curve, though single readings can be large; an effect the other way counts as inactive or inconclusive. Potency means the concentration at half of the fitted maximal effect.

SMILES | Cruzain noTriton | Cruzain inh Det
O=C(CNC(=O)c1ccccc1F)OCC(=O)N1CCCCC1 | u | 15.8µM*
c1ccc(-c2nn3c(C4CCCCC4)nnc3s2)cc1 | u | -0.8%
Cc1c(Cl)cccc1-n1c(CCC(=O)O)ccc1-c1cccs1 | -7.0% | -17.1%
COC(=O)[C@H](Cc1ccccc1)NC(=O)N1CCC(C)CC1 | 1.3% | 2.7%
N#CCOc1nc(N2CCOCC2)nc(N2CCOCC2)n1 | 5.5% | -0.9%
O=C(CSc1nc(-c2ccccc2)nc2ccccc12)Nc1nccs1 | u | -2.1%
CCc1ccc(S(=O)(=O)c2c(C(=O)c3ccc(C)c(C)c3)cnc3ccccc23)cc1 | 12.6µM* | -2.9%
COc1ccc(/C=C2\CCCC3C2=NC(=S)NC3c2ccc(OC)cc2)cc1 (stereo not given) | 25.1µM* | -5.0%
Cc1cc(C)c2nc(NC(=O)c3cccc(S(=O)(=O)N4CCc5ccccc54)c3)sc2c1 | 3.98µM* | 0.3%
COc1ccc(C(=O)c2sc3nc(C)cc(-c4cccs4)c3c2N)cc1 | u | -5.3%
CCOC(=O)c1c(O)c2c(n(Cc3ccco3)c1=O)CCCC2 | 4.5% | -0.3%
CCCCn1c2ccc(F)cc2c2nnc(SCCN(CC)CC)nc21 | 20µM* | 15.8µM*
CC(C)c1ccc(OCC(=O)NC(=S)Nc2ccc3c4c(cccc24)CC3)cc1 | 25.1µM* | 1.2%
Cc1ccc(/C=C/C(=O)Nc2nc3ccccc3[nH]2)cc1 | 25.1µM* | 2.9%
Clc1ccc(/C=C/c2nc3ccccc3[nH]2)cc1 | 15.8µM* | -20.4%
Cc1ccc(N(CC(=O)N/N=C/c2cc(C)n(-c3ccccc3)c2C)S(C)(=O)=O)c(C)c1 | -2.5% | -2.8%
CCc1ccc(C(=O)NC(Cc2c[nH]c3ccccc23)C(=O)OCC(=O)c2ccc(Br)cc2)cc1 (stereo not given) | 15.8µM* | -5.1%
C=CC1=C(C(=O)O)N2C(=O)C(NC(=O)Cc3ccccc3)C2SC1 (stereo not given) | 0.3% | -1.3%
O=C(Nc1cccc(Cl)c1)c1c(O)c2c(n(Cc3ccco3)c1=O)CCCC2 | 7.94µM* | -2.3%
COc1ccc(C2C(C#N)=C(N)OC3=C2C(=O)CCC3)cc1Cn1cc([N+](=O)[O-])cn1 (stereo not given) | -7.4% | -3.4%
Cc1nnc(SCc2nc3ccccc3s2)n1-c1ccccc1 | 20µM* | -1.8%
CCOC(=O)C1=C(CSc2nc3ccccc3s2)NC(=O)NC1c1ccc(OC)cc1 (stereo not given) | 25.1µM* | -3.1%
CN(C)Cc1ccccc1-c1ccc2ncnc(NC3CCNCC3)c2c1 | 3.3% | 2.1%
COc1ccccc1N=Cc1nc(-c2ccccc2)oc1OC(C)=O | 20µM* | 25.1µM*
Cc1ccc(-c2nnn(CC(=O)NCCC3=CCCCC3)n2)cc1 | u | 8.5%
SMILES | Cruzain noTriton | Cruzain inh Det
CSc1ccccc1NC(=O)CN(c1ccccc1)S(=O)(=O)N(C)C | -6.9% | -8.8%
CCOC(=O)N1CCN(C(=O)c2ccc3c(=O)n(CCC4=CCCCC4)c(=S)[nH]c3c2)CC1 | u | -6.7%
CSc1ccc(/C=N/NC(=O)COc2ccc(Br)cc2Cl)cc1 | 25.1µM* | -0.2%
COc1ccc(/C=N/OC/C(O)=C(\C#N)c2nc3ccccc3[nH]2)cc1 | -29.0% | 1.6%
CCc1ccc(C(=O)c2cnc3ccc(C)cc3c2S(=O)(=O)c2ccc(OC)cc2)cc1 | -10.6% | -1.9%
Cc1ccc2nc(C3CCCN(C(=O)NCc4ccccc4)C3)[nH]c2c1 (stereo not given) | 6.31µM* | u
Fc1ccc(N2CCN(c3ccc4c(C(F)(F)F)cc(C(F)(F)F)nc4n3)CC2)cc1 | -5.6% | 1.7%
CCOc1ccc2c(ccc(/C=C\c3cc(C)c4cccnc4c3O)[n+]2C)c1 | -0.1% | 3.16µM*
Cc1nc2ccc(NC(=O)N3CCCCC3)cc2nc1C | -13.5% | -4.3%
Cc1ccc(OCCCCn2c(CCNC(=O)C(C)(C)C)nc3ccccc32)cc1 | u | -1.8%
COc1ccc(-c2nc(-c3ccccc3)nc(Cl)c2C#N)cc1 | -0.5% | 6.0%
O=C(Nc1cccc(-n2cnnn2)c1)c1ccco1 | -5.4% | 6.4%
CCOc1cccc2sc(NC(=O)c3ccc(S(=O)(=O)N4CCCc5ccccc54)cc3)nc12 | 2µM* | -2.1%
Cc1cccc(NC(=O)c2c(C)oc3ncn(CC(C)C)c(=O)c23)n1 | 0.0% | -1.0%
N#CC1=C(N)OC2=C(CN(Cc3ccccc3)C/C2=C\c2cccnc2)C1c1cccnc1 (stereo not given) | -9.1% | 0.6%
Cc1ccc(Cl)cc1N1CCN(C(=O)c2ccc(NC(=O)c3nsc4ccccc34)cc2)CC1 | 7.94µM* | 2.2%
O=C(c1ccccc1)N1CCN(c2ccc([N+](=O)[O-])c(N3CCOCC3)c2)CC1 | -1.3% | -8.0%
O=c1oc2cc(OCc3c(F)cccc3Cl)ccc2cc1-c1ccccn1 | 22.7% | -0.4%
CCOC(=O)C1=C(CSc2nc3ccccc3s2)NC(=O)NC1c1cc(C)ccc1C (stereo not given) | 31.6µM* | 1.5%
CCCN(CCC)S(=O)(=O)c1ccc(C(=O)Nc2nc3c(s2)CCc2ccccc2-3)cc1 | 7.94µM* | 1.3%
Cc1ccc2c(c1)sc1nc(=O)n(-c3ccc(Cl)cc3)c(=O)n12 | 7.8% | -2.1%
CCCCOc1ccc(C2=NC(c3ccccc3)=Nc3ccc(OC)cc3N2)cc1 | 6.8% | -1.2%
CCOC(=O)C1CCN(S(=O)(=O)Cc2ccccc2)C1=O (stereo not given) | 0.1% | -2.1%
O=c1c2ccccc2nc2n1CCC2 | 12.6µM* | u
Cc1cc(C(=O)Nc2c(C)nn(Cc3c(Cl)cccc3Cl)c2C)no1 | -5.9% | 1.3%
SMILES | Cruzain noTriton | Cruzain inh Det
COc1ccc(-c2nnn(CC(=O)N3CCN(c4ccccc4OC)CC3)n2)cc1 | u | -3.1%
Cc1[nH]c2c(C)cccc2c1CCNC(=O)c1ccc2c(c1[N+](=O)[O-])C(=O)c1ccccc1C2=O | 7.94µM* | 2.7%
Cc1ccc(S(=O)(=O)N2CCCOC2CNC(=O)C(=O)NCc2cccs2)cc1 (stereo not given) | -1.0% | -1.3%
C=CCn1c(SCc2cc(C(C)=O)ccc2OCC)nc2ccccc2c1=O | u | 14.1µM*
CN1CCN(c2ncc3nc(-c4cn(C)c5ccccc45)c(=O)n(C[C@H]4CCCO4)c3n2)CC1 | 10.3% | -1.1%
Cc1cc(NC(=O)COC(=O)[C@H](Cc2c[nH]c3ccccc23)NC(=O)c2ccc(F)cc2)no1 | u | 14.1µM*
COc1cc(OC)c(-c2nn3c(C4CCCCC4)nnc3s2)cc1OC | u | -20.2%
Cc1ccc(CSCC(=O)N2CCN(Cc3ccc4c(c3)OCO4)CC2)cc1 | 17.4% | 0.3%
Oc1[nH]c2ccccc2c1N=NC(=S)NCCc1ccccc1 | 0.8% | -11.3%
S=C(NC1CCCCC1)N1CCN(C/C=C/c2ccccc2)CC1 | 18.3% | -1.3%
O=[N+]([O-])c1ccc(Cl)c(/C=N/N2CCN(Cc3ccccc3)CC2)c1 | -9.9% | -0.7%
COc1ccc(-c2csc(-c3c(N)c(C(=O)c4ccccc4)n4ccccc34)n2)cc1OC | -12.2% | -3.4%
COc1cc(/C=N/NC(=O)CCn2c3ccccc3c3ccccc32)cc(OC)c1OC | u | -10.0%
CN(C)c1ccc(N=Cc2nc(-c3ccccc3)oc2OC(=O)c2ccccc2)cc1 | u | -13.5%
CCc1cccc(CC)c1NC(=O)COC(=O)c1cccc(S(=O)(=O)N2CCc3ccccc3C2)c1 | 1.9% | -5.7%
